# Source: PMC8384837, “Expanding the binding specificity for RNA recognition by a PUF domain”
# Legend:
# Experiment in all cases: yeast three-hybrid, YBZ-1, SC-Leu-His + 0.5 mM 3-AT, 4 days
# Details in all cases: tags: N-Gal4 AD-HA kept; label: inside an RPR1-promoter hybrid RNA with tandem MS2 sites; ssRNA
# PUM1 PUF domain R1-KSS = PUM1 PUF domain R1-KSS (Homo sapiens, UniProt Q14671 828-1176, S863K;R864S;Q867S)
# Procedure, shortened: (§1)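 Matching RNA elements and Pumilio-1 PUF domain libraries, randomized at the three base-contacting residues of every repeat, were co-expressed from a centromeric plasmid in strain YBZ-1 (LexA–MS2 coat fusion, HIS3 reporter). The repeat regions were PCR-amplified and Illumina-sequenced from cells grown four days on SC-Leu (input) or SC-Leu-His + 0.5 mM 3-AT (selection). The interaction score is the log change in variant frequency from input to selection. It is computed in log2, with a pseudocount of 1 for absent variants.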
# PUM1 PUF domain R5-HRP = PUM1 PUF domain R5-HRP (Homo sapiens, UniProt Q14671 828-1176, C1007H;Q1011P)
# Procedure, shortened: as §1
# PUM1 PUF domain R3-TWG = PUM1 PUF domain R3-TWG (Homo sapiens, UniProt Q14671 828-1176, C935T;R936W;Q939G)
# Procedure, shortened: as §1
# PUM1 PUF domain R3-KSG = PUM1 PUF domain R3-KSG (Homo sapiens, UniProt Q14671 828-1176, C935K;R936S;Q939G)
# Procedure, shortened: as §1
# PUM1 PUF domain R7-EFG = PUM1 PUF domain R7-EFG (Homo sapiens, UniProt Q14671 828-1176, S1079E;N1080F;E1083G)
# Procedure, shortened: as §1
# PUM1 PUF domain R8-KRA = PUM1 PUF domain R8-KRA (Homo sapiens, UniProt Q14671 828-1176, N1122K;Y1123R;Q1126A)
# Procedure, shortened: as §1
# PUM1 PUF domain R3-GFF = PUM1 PUF domain R3-GFF (Homo sapiens, UniProt Q14671 828-1176, C935G;R936F;Q939F)
# Procedure, shortened: as §1
# PUM1 PUF domain R6-LYC = biological target: T1, PUM1 PUF domain R6-LYC (Homo sapiens, UniProt Q14671 828-1176, N1043L;Q1047C)
# T1 sequence: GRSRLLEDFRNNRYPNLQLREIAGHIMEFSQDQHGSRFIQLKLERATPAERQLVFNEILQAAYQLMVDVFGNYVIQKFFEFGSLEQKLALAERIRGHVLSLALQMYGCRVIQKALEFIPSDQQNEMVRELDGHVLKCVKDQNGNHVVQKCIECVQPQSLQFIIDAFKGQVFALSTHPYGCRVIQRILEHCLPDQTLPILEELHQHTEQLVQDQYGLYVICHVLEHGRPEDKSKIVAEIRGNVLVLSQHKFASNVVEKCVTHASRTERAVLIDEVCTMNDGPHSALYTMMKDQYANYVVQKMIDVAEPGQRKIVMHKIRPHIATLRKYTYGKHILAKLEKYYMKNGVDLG
# Procedure, shortened: as §1
# PUM1 PUF domain R8-LWR = PUM1 PUF domain R8-LWR (Homo sapiens, UniProt Q14671 828-1176, N1122L;Y1123W;Q1126R)
# Procedure, shortened: as §1
# PUM1 PUF domain R4-SNM = PUM1 PUF domain R4-SNM (Homo sapiens, UniProt Q14671 828-1176, N971S;H972N;Q975M)
# Procedure, shortened: as §1
# PUM1 PUF domain R8-SWG = PUM1 PUF domain R8-SWG (Homo sapiens, UniProt Q14671 828-1176, N1122S;Y1123W;Q1126G)
# Procedure, shortened: as §1
# PUM1 PUF domain R8-RGK = PUM1 PUF domain R8-RGK (Homo sapiens, UniProt Q14671 828-1176, N1122R;Y1123G;Q1126K)
# Procedure, shortened: as §1
# PUM1 PUF domain R3-APF = PUM1 PUF domain R3-APF (Homo sapiens, UniProt Q14671 828-1176, C935A;R936P;Q939F)
# Procedure, shortened: as §1
# PUM1 PUF domain R4-EWY = PUM1 PUF domain R4-EWY (Homo sapiens, UniProt Q14671 828-1176, N971E;H972W;Q975Y)
# Procedure, shortened: as §1
# PUM1 PUF domain R8-FHK = PUM1 PUF domain R8-FHK (Homo sapiens, UniProt Q14671 828-1176, N1122F;Y1123H;Q1126K)
# Procedure, shortened: as §1
# PUM1 PUF domain R8-VWQ = PUM1 PUF domain R8-VWQ (Homo sapiens, UniProt Q14671 828-1176, N1122V;Y1123W)
# Procedure, shortened: as §1
# PUM1 PUF domain R7-GGN = PUM1 PUF domain R7-GGN (Homo sapiens, UniProt Q14671 828-1176, S1079G;N1080G;E1083N)
# Procedure, shortened: as §1
# PUM1 PUF domain R7-RVV = PUM1 PUF domain R7-RVV (Homo sapiens, UniProt Q14671 828-1176, S1079R;N1080V;E1083V)
# Procedure, shortened: as §1
# PUM1 PUF domain R5-QRW = PUM1 PUF domain R5-QRW (Homo sapiens, UniProt Q14671 828-1176, C1007Q;Q1011W)
# Procedure, shortened: as §1
# PUM1 PUF domain R3-GVE = PUM1 PUF domain R3-GVE (Homo sapiens, UniProt Q14671 828-1176, C935G;R936V;Q939E)
# Procedure, shortened: as §1
sequence,measurement,setting,value
GGCUAGAACUAGUGGAUCCCCCGGCGCCCGGCGGCUCGAGCCCGGGUAAGUGUAAAUCGUCUGCAUGCCGCCGGGCGCCAUGCCUGCAGGUCGACUCUAGAAAACAUG,binding signal,PUM1 PUF domain R1-KSS,4.09 log2 enrichment (interaction score)
GGCUAGAACUAGUGGAUCCCCCGGCGCCCGGCGGCUCGAGCCCGGGUAAGUGUUAAUAGUCUGCAUGCCGCCGGGCGCCAUGCCUGCAGGUCGACUCUAGAAAACAUG,binding signal,PUM1 PUF domain R5-HRP,3.28 log2 enrichment (interaction score)
GGCUAGAACUAGUGGAUCCCCCGGCGCCCGGCGGCUCGAGCCCGGGUAAGUGUAAUUAGUCUGCAUGCCGCCGGGCGCCAUGCCUGCAGGUCGACUCUAGAAAACAUG,binding signal,PUM1 PUF domain R3-TWG,0.73 log2 enrichment (interaction score)
same,binding signal,PUM1 PUF domain R3-KSG,2.51 log2 enrichment (interaction score)
GGCUAGAACUAGUGGAUCCCCCGGCGCCCGGCGGCUCGAGCCCGGGUAAGUCUAAAUAGUCUGCAUGCCGCCGGGCGCCAUGCCUGCAGGUCGACUCUAGAAAACAUG,binding signal,PUM1 PUF domain R7-EFG,3.46 log2 enrichment (interaction score)
GGCUAGAACUAGUGGAUCCCCCGGCGCCCGGCGGCUCGAGCCCGGGUAAGUGUAAAUAGUCUGCAUGCCGCCGGGCGCCAUGCCUGCAGGUCGACUCUAGAAAACAUG,binding signal,PUM1 PUF domain R8-KRA,1.2 log2 enrichment (interaction score)
same,binding signal,PUM1 PUF domain R3-GFF,5.53 log2 enrichment (interaction score)
same,binding signal,PUM1 PUF domain R6-LYC,3.91 log2 enrichment (interaction score)
same,binding signal,PUM1 PUF domain R8-LWR,4.7 log2 enrichment (interaction score)
same,binding signal,PUM1 PUF domain R4-SNM,2 log2 enrichment (interaction score)
same,binding signal,PUM1 PUF domain R8-SWG,2.95 log2 enrichment (interaction score)
same,binding signal,PUM1 PUF domain R8-RGK,0.16 log2 enrichment (interaction score)
same,binding signal,PUM1 PUF domain R3-APF,5.42 log2 enrichment (interaction score)
GGCUAGAACUAGUGGAUCCCCCGGCGCCCGGCGGCUCGAGCCCGGGUAAGUGAAAAUAGUCUGCAUGCCGCCGGGCGCCAUGCCUGCAGGUCGACUCUAGAAAACAUG,binding signal,PUM1 PUF domain R6-LYC,3.19 log2 enrichment (interaction score)
GGCUAGAACUAGUGGAUCCCCCGGCGCCCGGCGGCUCGAGCCCGGGUAAGUGUAUAUAGUCUGCAUGCCGCCGGGCGCCAUGCCUGCAGGUCGACUCUAGAAAACAUG,binding signal,PUM1 PUF domain R4-SNM,2.9 log2 enrichment (interaction score)
same,binding signal,PUM1 PUF domain R4-EWY,5.52 log2 enrichment (interaction score)
GGCUAGAACUAGUGGAUCCCCCGGCGCCCGGCGGCUCGAGCCCGGGUAAGCGUAAAUAGUCUGCAUGCCGCCGGGCGCCAUGCCUGCAGGUCGACUCUAGAAAACAUG,binding signal,PUM1 PUF domain R8-KRA,2.55 log2 enrichment (interaction score)
same,binding signal,PUM1 PUF domain R8-FHK,3.34 log2 enrichment (interaction score)
same,binding signal,PUM1 PUF domain R8-LWR,4.82 log2 enrichment (interaction score)
same,binding signal,PUM1 PUF domain R8-VWQ,2.89 log2 enrichment (interaction score)
same,binding signal,PUM1 PUF domain R8-SWG,2.43 log2 enrichment (interaction score)
same,binding signal,PUM1 PUF domain R8-RGK,2.62 log2 enrichment (interaction score)
GGCUAGAACUAGUGGAUCCCCCGGCGCCCGGCGGCUCGAGCCCGGGUAAGUUUAAAUAGUCUGCAUGCCGCCGGGCGCCAUGCCUGCAGGUCGACUCUAGAAAACAUG,binding signal,PUM1 PUF domain R7-GGN,3.78 log2 enrichment (interaction score)
same,binding signal,PUM1 PUF domain R7-RVV,2.58 log2 enrichment (interaction score)
GGCUAGAACUAGUGGAUCCCCCGGCGCCCGGCGGCUCGAGCCCGGGUAAGUGUGAAUAGUCUGCAUGCCGCCGGGCGCCAUGCCUGCAGGUCGACUCUAGAAAACAUG,binding signal,PUM1 PUF domain R5-QRW,4.36 log2 enrichment (interaction score)
GGCUAGAACUAGUGGAUCCCCCGGCGCCCGGCGGCUCGAGCCCGGGUAAGUGUCAAUAGUCUGCAUGCCGCCGGGCGCCAUGCCUGCAGGUCGACUCUAGAAAACAUG,binding signal,PUM1 PUF domain R5-QRW,0.43 log2 enrichment (interaction score)
same,binding signal,PUM1 PUF domain R5-HRP,1.78 log2 enrichment (interaction score)
GGCUAGAACUAGUGGAUCCCCCGGCGCCCGGCGGCUCGAGCCCGGGUAAGUGUAAGUAGUCUGCAUGCCGCCGGGCGCCAUGCCUGCAGGUCGACUCUAGAAAACAUG,binding signal,PUM1 PUF domain R3-GVE,3.97 log2 enrichment (interaction score)
same,binding signal,PUM1 PUF domain R3-TWG,4.61 log2 enrichment (interaction score)
